# ± gives the standard deviation of the averaged measurements.
# Compound: CCC/C=C/C=O [trans-2-hexenal]
# Experiment: control-subtracted net OSN firing rate; higher = stronger neuronal activation
# Conditions: odorant dilution (vol/vol): 1/100
# Protocol: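 Single sensillum recordings from olfactory sensory neurons. The neurons sit in the maxillary palp or antennal sensilla of D. melanogaster (wild type, mutants, or at1 empty-neuron lines expressing Or42a homologs or the A181D S307P mutant) and of four Scaptomyza species. Each odorant was given as a 1 s pulse from 20 µl loaded on filter paper at 1:100 vol/vol, diluted in mineral oil (γ-hexalactone in DMSO). Spikes were counted in a 0.5 s window starting 0.2 s after onset, background was subtracted, the count was doubled, and the mean solvent-control response was subtracted.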
row,Target,control-subtracted net OSN firing rate
1,S. montana pb1b-like,-11.3 ± 8.9 spikes/s
2,Canton-S (D. melanogaster) pb2a,4.86 ± 9.6 spikes/s
3,S. montana pb1a-like,145 ± 34 spikes/s
4,S. flava pb2b-like,15 ± 14 spikes/s
5,"Or67dGal4, UAS-Sfla Or42a3 at1",144 ± 32 spikes/s
6,S. hsui pb1a-like,115 ± 18 spikes/s
7,S. hsui pb3a-like,147 ± 24 spikes/s
8,S. pallida pb3a-like,109 ± 24 spikes/s
9,S. montana pb3b-like,8.33 ± 8.7 spikes/s
10,"Or67dGal4, UAS-Sfla Or42a2 at1",3.14 ± 12 spikes/s
11,Canton-S (D. melanogaster) pb1b,-5.33 ± 9 spikes/s
12,S. pallida pb2a-like,8.33 ± 6 spikes/s
13,S. hsui pb3b-like,-5 ± 4.2 spikes/s
14,S. montana pb2a-like,1 ± 8.5 spikes/s
15,Canton-S (D. melanogaster) pb3a,0.167 ± 5.6 spikes/s
16,S. flava pb1a-like,152 ± 26 spikes/s
17,S. flava pb3a-like,-3.33 ± 9.6 spikes/s
18,S. hsui pb2a-like,10 ± 12 spikes/s

row,Target,control-subtracted net OSN firing rate
1,S. pallida pb3b-like,-10 ± 14 spikes/s
2,Canton-S (D. melanogaster) pb1a,124 ± 31 spikes/s
3,S. flava pb3b-like,26 ± 42 spikes/s
4,S. pallida pb1a-like,103 ± 25 spikes/s
5,Canton-S (D. melanogaster) pb3b,-0.833 ± 5.7 spikes/s
6,S. pallida pb2b-like,6.67 ± 10 spikes/s
7,S. pallida pb1b-like,-6.67 ± 7.2 spikes/s
8,Canton-S (D. melanogaster) pb2b,0.857 ± 11 spikes/s
9,S. montana pb3a-like,3 ± 5.5 spikes/s
10,"Or67dGal4, UAS-Dmel Or42a at1",110 ± 52 spikes/s
11,"Or67dGal4, UAS-Spal Or42a at1",205 ± 10 spikes/s
12,S. flava pb2a-like,1.67 ± 6.6 spikes/s
13,S. hsui pb2b-like,15 ± 15 spikes/s
14,S. flava pb1b-like,-17.7 ± 8.2 spikes/s
15,S. hsui pb1b-like,-16.3 ± 10 spikes/s
16,S. montana pb2b-like,5.67 ± 5.1 spikes/s
17,"Or67dGal4, UAS-Sfla Or42a4 at1",179 ± 43 spikes/s

# From the supplement of paper PMC11482750
